Test results reported in PubChem BioAssay (NCI).
The panel holds about 83,000 compounds, 20% with a hit somewhere; the sample as a whole holds those more often.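 The test compound was applied at a single concentration to cells in 96-well plates for 48 hours, and percent growth was recorded.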 Unmarked numbers belong to inactive results. Calls of active or inactive are those of the source. The calls were made as follows: active = growth percent below 10; inactive = the rest.

Legend:
Test in all cases: NCI-60 one-dose screen, 48 h (100 = growth as untreated, 0 = no growth, -100 = all killed)
Settings in all cases: 10 µM unless noted
NCI-H23 lung = test system: NCI-H23 lung
NCI-H322M lung = test system: NCI-H322M lung
HOP-62 NSCLC = test system: HOP-62 NSCLC
NCI-H460 lung = test system: NCI-H460 lung
HOP-92 NSCLC = test system: HOP-92 NSCLC
NCI-H522 lung = test system: NCI-H522 lung
A549/ATCC NSCLC = test system: A549/ATCC NSCLC
786-0 renal = test system: 786-0 renal
COLO 205 colon = test system: COLO 205 colon
DU-145 prostate = test system: DU-145 prostate
K-562 leukemia = test system: K-562 leukemia
MALME-3M melanoma = test system: MALME-3M melanoma
MDA-MB-231 breast = test system: MDA-MB-231 breast
SF-268 CNS = test system: SF-268 CNS
SF-295 CNS = test system: SF-295 CNS
SF-539 CNS = test system: SF-539 CNS
UACC-257 melanoma = test system: UACC-257 melanoma
M14 melanoma = test system: M14 melanoma
HCT-15 colon = test system: HCT-15 colon
RXF 393 renal = test system: RXF 393 renal

Row | Structure (SMILES) | growth (NCI-H23 lung) | growth (NCI-H322M lung) | growth (HOP-62 NSCLC) | growth (NCI-H460 lung) | growth (HOP-92 NSCLC) | growth (NCI-H522 lung) | growth (A549/ATCC NSCLC) | growth (786-0 renal) [%] | growth (COLO 205 colon) | growth (DU-145 prostate) [%] | growth (K-562 leukemia) [%] | growth (MALME-3M melanoma) | growth (MDA-MB-231 breast) [%] | growth (SF-268 CNS) [%] | growth (SF-295 CNS) | growth (SF-539 CNS) | growth (UACC-257 melanoma) | growth (M14 melanoma) | growth (HCT-15 colon) [%] | growth (RXF 393 renal)
1 | OC(c1ccccc1)c1nnc(SCc2ccccc2)n1Cc1ccccc1 (configuration not stated) | 98.2% | 106% | 91.5% | 106% | 58.8% | 86.6% | 94.1% | 95.4 | 102% | 108 | 84.4 | 77.3% | 103 | 94.2 | 83.4% | 101% | 103% | 88% | 88.9 | –
2 | CC(C)(C)c1ccc(C2CC(=O)C3=C(C2)Nc2ccccc2N(C(=O)c2ccccc2Cl)C3c2ccc(F)cc2)cc1 (configuration not stated) | 3.17% (active) | -9.78% (active) | 25.3% | -0.748% (active) | 58.5% | 14.7% | -3.2% (active) | 51.8 | -63.5% (active) | 37 | 10.1 | -85% (active) | 15.7 | 10.3 | – | 8.74% (active) | -34.1% (active) | 5.11% (active) | 19.3 | -3.26% (active)
3 | O=C(Nc1ccc(Cl)cc1)c1cc2ccccc2cc1OP(=O)(O)O | -0.361% (active) | 22.7% | 32.3% | 14.2% | -24% (active) | 3.47% (active) | 16.4% | 20.6 | 98.9% | 24.9 | 27.1 | -16.3% (active) | 55.5 | 32 | -7.61% (active) | 32.1% | 15.7% | 31.9% | 23.2 | –
4 | Nc1nc(N)c2c(n1)NC1(C=C(O)c3ccccc31)C1=C(N2)c2ccccc2C1=O (configuration not stated) | 104% | 123% | 104% | 105% | 87% | 95.3% | 110% | 104 | 118% | 98.7 | 95.5 | 108% | 107 | 104 | 109% | 109% | 120% | 105% | 112 | –
5 | COc1ccc(OC)c(N(CCN2C(=O)c3ccccc3C2=O)C(=O)CCl)c1 | 32.1% | 97.7% | -3% (active) | 90.3% | -11.4% (active) | -73.3% (active) | 76% | 38.6 | 80.6% | 86.1 | 102 | -36.4% (active) | 69.7 | 35.3 | – | 23.1% | 83% | 84.2% | 80.3 | 58.7%
6 | CSc1nc2c(c(=O)[nH]1)N=C1c3ccccc3C(=O)C1C(c1ccc(F)cc1)N2 (configuration not stated) | 83.7% | 92.3% | 63.6% | 51.7% | 58.3% | 75.9% | 56.3% | 71.5 | 53.4% | 103 | 62.8 | 56.1% | 93.3 | 65.5 | -29% (active) | 68.7% | 79.1% | 43.4% | 46.1 | –
7 | N#CC(C#N)=Cc1c(-c2ccccc2)[nH]c2ccccc12 | 41% | 61% | 35.6% | 16.9% | 45.1% | 50.2% | 37.1% | 40 | 20.4% | 15.7 | 12.7 | 81.3% | 50.2 | 44.6 | 31.6% | -11.7% (active) | 52.3% | 27.7% | 35.3 | –
8 | CCOc1ccccc1CN1CCc2nc3cc(C(C)(C)C)[nH]n3c(=O)c2C1 | 97% | 101% | 99.6% | 107% | 112% | 77.1% | 112% | 90.8 | 112% | 115 | 87.2 | 107% | 92.3 | 105 | – | 93.7% | 108% | 91.6% | 97.4 | 93.5%
